# Screening results as filed in PubChem.
# Most compounds without a hit are left out; they make up all but 2.8% or so of the library.
# PP1 counter – PP1-alpha phosphatase inhibitors, primary screen, counter-screen for PP5 inhibitor project, biochemical, fluorescence, OMFP substrate, single point | purified PP1alpha | inhibition, % at 6.7 µM | 320,000 compounds, 0.9% hits | AID 2235, 2010;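 active = inhibition above the mean inhibition of all tested compounds plus 3 SD, computed separately for each screening campaign, cut at about 15% in these data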
# PP5 inh – PP5 phosphatase inhibitors, primary screen, biochemical, fluorescence. Serine/threonine-protein phosphatase 5 (Homo sapiens), P53041. AID 1987, 2009. 320,000 compounds, 0.18% hits. purified PP5c, OMFP substrate fluorescence. inhibition, % at 6.7 µM;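 active = inhibition above the campaign's mean inhibition across all tested compounds plus 3 SD, cut at about 9.5% in these data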;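 note: 0% = DMSO only and 100% = 100 µM cantharidin control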
# Exocytosis inh – LAMP-1 surface exposure blockers, TALL-104 cells – cell-based, flow cytometry, MLPCN library, primary screen; TALL-104 LAMP-1 surface exposure; cells stimulated with thapsigargin and PMA; inhibition, % at 10 µM; 360,000 compounds, 0.66% hits;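 active = inhibition above about 55%, limit read from the data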
# IDE act – human IDE activators in live cells, primary screen, fluorescence polarization, HEK cells, FAbeta-B substrate; Insulin-degrading enzyme (Homo sapiens), P14735; FAbeta-B cleavage; 0% vehicle, 100% cell-free pure enzyme wells; activation, % at 5.96 µM; AID 493087, 2011; 340,000 compounds, 0.073% hits;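 active = activation above the mean of all tested compounds plus 3 SD, set per screening campaign, cut at about 17% in these data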
# Target sequence (P14735 whole entry, looked up): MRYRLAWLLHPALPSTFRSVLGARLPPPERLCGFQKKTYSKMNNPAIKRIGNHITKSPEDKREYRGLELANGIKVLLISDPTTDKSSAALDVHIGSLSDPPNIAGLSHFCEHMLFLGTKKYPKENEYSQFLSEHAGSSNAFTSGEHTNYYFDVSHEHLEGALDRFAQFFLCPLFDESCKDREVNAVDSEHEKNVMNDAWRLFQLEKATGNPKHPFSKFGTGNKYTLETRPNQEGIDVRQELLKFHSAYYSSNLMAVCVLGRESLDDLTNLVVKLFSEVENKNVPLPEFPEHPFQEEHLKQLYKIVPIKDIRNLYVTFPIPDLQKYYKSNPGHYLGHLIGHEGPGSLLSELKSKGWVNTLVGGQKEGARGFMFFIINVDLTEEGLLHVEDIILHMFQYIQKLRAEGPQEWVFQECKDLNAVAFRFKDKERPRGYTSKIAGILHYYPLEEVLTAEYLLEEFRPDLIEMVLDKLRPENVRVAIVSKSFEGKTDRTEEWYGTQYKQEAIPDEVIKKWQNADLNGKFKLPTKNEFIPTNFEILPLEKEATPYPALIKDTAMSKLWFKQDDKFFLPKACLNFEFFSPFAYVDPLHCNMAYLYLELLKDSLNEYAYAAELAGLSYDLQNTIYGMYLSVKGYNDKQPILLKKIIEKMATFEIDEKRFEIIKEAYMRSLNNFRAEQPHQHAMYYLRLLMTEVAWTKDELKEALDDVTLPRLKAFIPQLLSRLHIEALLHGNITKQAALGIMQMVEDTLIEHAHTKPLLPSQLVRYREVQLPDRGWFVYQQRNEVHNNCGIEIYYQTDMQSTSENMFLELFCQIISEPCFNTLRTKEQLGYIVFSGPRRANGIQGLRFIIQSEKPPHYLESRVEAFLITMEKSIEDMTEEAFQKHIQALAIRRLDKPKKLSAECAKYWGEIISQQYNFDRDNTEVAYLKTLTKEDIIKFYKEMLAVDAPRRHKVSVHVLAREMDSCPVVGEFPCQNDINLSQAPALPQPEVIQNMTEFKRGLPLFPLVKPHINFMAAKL
# SKKanGAS inh – S. pyogenes SKKanGAS growth inhibitors in kanamycin, primary screen, streptokinase expression inhibitor project, SKKanGAS strain, BacTiter-Glo luminescence | AID 1662, 2009 | 6 h | inhibition, % at 7.5 µM | 300,000 compounds, 1.3% hits;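 active = mean replicate score, as percent of positive control median, at least 50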;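 note: strain carries kanamycin resistance gene driven by streptokinase promoter and grows in 40 µg/ml kanamycin; loss of luminescence reflects streptokinase promoter inhibition or plain growth inhibition; 0% = median of DMSO wells and 100% = positive control at its reference dose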
# IDE inh – human IDE inhibitors in live cells, primary screen, fluorescence polarization, HEK cells, FAbetaB substrate; inhibition, % at 5.59 µM; FAbetaB cleavage; 320,000 compounds, 0.41% hits; Insulin-degrading enzyme (Homo sapiens), P14735;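 active = percent inhibition above the average of all tested compounds plus 3 SD, set per screening campaign, cut at about 16% in these data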;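 note: IDE supplied by intact live HEK cells; FP after avidin binding of uncleaved biotin substrate so inhibition keeps polarization high; 0% = DMSO wells and 100% = 60 µM reference IDE inhibitor Ii1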
# PP1 inh confirm – PP1 phosphatase inhibitors, confirmation, biochemical, fluorescence, OMFP substrate, triplicate. shares compounds with PP1 counter. purified PP1alpha. inhibition, % at 6.7 µM. 1,900 compounds, 52% hits. AID 2358, 2010;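 active = mean PP1 inhibition above a set limit taken from the earlier primary screen, cut at about 15% in these data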
# PP5 inh counter – PP5 phosphatase inhibition by PP1 hits, confirmation, counter-screen for PP1 inhibitor project, biochemical, fluorescence, triplicate. 1,900 compounds, 4% hits. shares compounds with PP1 counter. inhibition, % at 6.7 µM. AID 2360, 2010. purified PP5c, OMFP fluorescence;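 active = mean PP5 inhibition over triplicate wells above about 9.5% taken from the earlier PP1 screen, limit read from the data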
# IDE inh confirm – human IDE inhibitors in live cells, confirmation, fluorescence polarization, HEK cells, FAbetaB substrate; FAbetaB cleavage; AID 435028, 2010; 1,200 compounds, 51% hits; inhibition, % at 5.59 µM; shares compounds with IDE inh;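 active = mean inhibition across triplicate wells above the cutoff set by the earlier primary insulin-degrading enzyme screen, cut at about 16% in these data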;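 note: 0% = DMSO wells and 100% = 60 µM reference IDE inhibitor Ii1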
# HEK293 tox – cytotoxicity in HEK cells, cytotoxicity control for IDE inhibitor project, cell-based, luminescence; shares compounds with IDE inh; HEK293 cytotoxicity, ATP luminescence; inhibition, % at 5.59 µM; 1,200 compounds, 28% hits; AID 449730, 2010; in the data active = inhibition above about 22%;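 note: 0% = vehicle wells and 100% = reference cytotoxic drug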
# Granule exo CP1 – inhibitors of lytic granule exocytosis, confirmation, TALL-104 cells, flow cytometry, Cherry Pick01; shares compounds with Exocytosis inh; LAMP-1 externalization; stimulated with PMA plus thapsigargin; inhibition, % at 10 µM; 1,500 compounds, 11% hits; AID 651954, 2012; in the data active = inhibition above about 60%;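 note: 0% = stimulated vehicle wells and 100% = unstimulated wells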
# Active calls of the source: *; . = no result shown.
SMILES,PP1 counter,PP5 inh,Exocytosis inh,IDE act,SKKanGAS inh,IDE inh,others
COc1ccc(-n2nnnc2C(c2cccs2)N2CCC3(CC2)C(=O)NCN3c2ccccc2)cc1 (stereo not drawn),.,.,-7.0,.,.,.,
O=C1NC(=O)N(Cc2ccccc2)C(=O)/C1=C\C=C\c1ccco1,5.3,0.6,14.2,-17.1,2.5,17.2*,IDE inh confirm=10.1;HEK293 tox=57.6*
CC12Nc3ccccc3C(=O)N1Cc1cnnn1-c1ccccc12 (stereo not drawn),.,.,-7.0,.,.,.,
CCOC(=O)c1cnc(SCc2ccc(Cl)c(Cl)c2)nc1N1CC1,.,.,3.8,-0.9,.,.,
Cc1ccc(OCC(=O)N2CCN(C3CCC(c4ccccc4)CC3)CC2)cc1 (stereo not drawn),-9.9,4.7,95.3*,2.5,-1.0,2.7,Granule exo CP1=-1.9
CN(C)C1C(=O)C(C(N)=O)=C(O)C2(O)C(=O)C3=C(O)c4c(O)cccc4C(C)(O)C3C(O)C12 (stereo not drawn),33.4*,3.7,22.8,5.4,105.0*,-0.2,PP1 inh confirm=-3.8;PP5 inh counter=-4.2
CCCC1(CC(C)CC)C(=O)NC(=O)NC1=O (stereo not drawn),.,.,1.9,.,.,.,
COc1ccc(NC(=O)C2C3CCC(O3)C2C(=O)O)c(OC)c1 (stereo not drawn),75.0*,76.4*,0.6,3.3,-4.1,3.7,PP1 inh confirm=29.3*;PP5 inh counter=45.8*
O=C(COc1ccc(Br)cc1)N1CCN(C2CCCC2)CC1,-2.8,-1.2,-0.6,3.5,-6.7,-6.3,
O=C(Nc1ccc(Cl)cc1)N1CC1,.,.,0.8,-1.1,.,.,
CC1(C)OC(c2ccccc2)=C/C(=C/C=C2C(=O)NC(=O)NC2=O)O1,6.0,3.9,0.8,-83.8,1.4,49.8*,IDE inh confirm=55.2*;HEK293 tox=8.4
c1cncc(C2Nc3cccc4cccc(c34)N2)c1,23.1*,0.8,7.8,-0.7,-0.5,3.7,PP1 inh confirm=-5.0;PP5 inh counter=-1.4
COc1ccc(C(c2nnnn2C2CCCC2)N2CCC3(CC2)C(=O)NCN3c2ccccc2)cc1 (stereo not drawn),.,.,-1.3,.,.,.,
COC(=O)C1=C(c2ccc3ccccc3c2)C[C@@H]2CC[C@H]1N2C(=O)NC1CCCCC1,-2.8,2.1,9.5,2.4,.,-1.2,
COC(=O)C1=C(c2ccc(C(C)=O)cc2)C[C@@H]2CC[C@H]1N2C(=O)NC1CCCCC1,-2.4,1.7,65.4*,0.7,.,-0.4,Granule exo CP1=-12.6
CCOc1ccc(N2C(=O)NC(=O)/C(=C\c3ccc(N4CCCCC4)o3)C2=O)cc1,-1.0,2.5,-4.5,-21.4,2.5,9.6,
Cc1ccc(-[n+]2c(Cc3nn(-c4ccccc4)c(C)[n+]3-c3ccc(C)cc3)nn(-c3ccccc3)c2C)cc1,.,.,2.4,.,.,.,
C[C@@]12C(=O)OC(=O)[C@]1(C)C1CCC2O1,95.2*,93.9*,-4.8,7.9,.,3.0,PP1 inh confirm=92.9*;PP5 inh counter=93.3*
Cc1ccc(C[n+]2c(-c3ccc(C)cc3)cc(-c3ccc(C)cc3)cc2-c2ccc(C)cc2)cc1,24.4*,2.5,-6.9,7.3,105.8*,-0.7,PP1 inh confirm=-6.1;PP5 inh counter=0.6
O=C1/C(=C\c2ccc(Cl)cc2Cl)N2CCC1CC2,-7.0,2.2,64.8*,.,2.3,3.2,Granule exo CP1=-12.0
COc1ccc(OC)c(CC(=O)O)c1,-3.2,-3.5,1.1,3.2,-1.5,-6.1,
O=C(O)C1C2CCC(O2)C1C(=O)Nc1ccc(Cl)cc1 (stereo not drawn),62.6*,69.2*,-2.0,.,-9.9,1.3,PP1 inh confirm=18.3*;PP5 inh counter=25.9*
COc1cccc(C)c1NC1=NCCO1,.,.,3.6,.,.,.,
CC(C)(OOC1(c2ccccc2)NC(=O)c2ccccc21)c1ccccc1 (stereo not drawn),.,.,8.4,.,.,.,
COc1cc(/C=C/c2nc3ccccc3c(=O)n2-c2ccc(O)cc2)ccc1O,-1.5,1.1,23.4,-47.0,20.0,32.5*,IDE inh confirm=111.3*;HEK293 tox=34.3*
SMILES,PP1 counter,PP5 inh,Exocytosis inh,IDE act,SKKanGAS inh,IDE inh,others
COc1ccc(NC2Oc3cc4c(cc3C(c3cc(OC)c(OC)c(OC)c3)C2C)OCO4)cc1 (stereo not drawn),.,.,-0.4,0.3,.,.,
c1cc2c(cc1N1CCCCC1)C1CC2CCN1 (stereo not drawn),.,.,-3.4,4.3,.,.,
Cc1c(C=C2C(=O)NC(=O)NC2=O)c(=O)n(-c2ccccc2)n1C,-4.9,-0.4,0.2,2.4,-1.6,-3.1,
O=c1c2ccccc2nc(/C=C/c2ccc3c(c2)OCO3)n1-c1ccccc1,1.5,2.0,0.1,-3.6,-9.3,-2.8,
CN1/C(=C\C=C2C(=O)NC(=O)NC2=O)C(C)(C)c2ccccc21,1.3,2.4,-0.1,-64.6,0.0,57.2*,IDE inh confirm=69.7*;HEK293 tox=11.7
CCN(CC)c1ccc(/C=N/c2sc3c(c2C#N)C2CCN3CC2)c(O)c1,-0.2,-3.0,-3.5,-76.1,.,19.7*,IDE inh confirm=122.6*;HEK293 tox=54.7*
COc1ccc(-n2c(/C=C/c3ccc(O)c(O)c3)nc3ccccc3c2=O)cc1,-2.2,1.4,7.6,-99.2,16.1,114.9*,IDE inh confirm=115.7*;HEK293 tox=22.7*
Cc1nc2cc(OC(=O)N(C)Cc3cccc(-c4ccncc4)c3)ccc2s1,.,.,9.2,.,.,.,
O=c1c2ccccc2nc(/C=C/c2ccccn2)n1-c1ccccc1,-2.6,4.3,-2.1,-0.2,-3.3,-1.0,
O=C(O)C1C2CCC(O2)C1C(=O)NC1CCCCC1 (stereo not drawn),72.9*,75.7*,-6.0,6.6,-1.9,3.0,PP1 inh confirm=48.3*;PP5 inh counter=56.1*
O=C1NC(=O)N(c2ccc3c(c2)OCO3)C(=O)/C1=C/c1ccc(N2CCCC2)o1,3.9,4.8,-9.2,-27.0,4.6,19.1*,IDE inh confirm=29.3*;HEK293 tox=6.0
C/C(=N\N1CCCCC1c1cccnc1)c1c(O)n(C2CCCCC2)c(=S)[nH]c1=O (stereo not drawn),12.8,2.5,-5.5,-31.6,1.1,28.9*,IDE inh confirm=14.3;HEK293 tox=14.9
